According to PubChem BioAssay:
Activity calls are given as the source filed them.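 How the source made its calls: active means thallium flux through the channel raised or lowered by more than 3 SD from vehicle-only wells, actives on both sides; inactive means the rest.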

Legend:
Assay in all cases: modulators of BK channel variants, profiling panel, selectivity assay, cell-based, U2OS BacMam, thallium flux, beta subunits (AID 1259406);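 further: initial slope of Thallos dye fluorescence rise after thallium is added; log ratio against the mean of 0.3% DMSO vehicle wells on the same plate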
F380Y = conditions: at 30 µM
F380Y/beta1 = conditions: at 30 µM
F380Y/beta2Delta = conditions: at 30 µM
F380Y/beta4 = conditions: at 30 µM
[1] = target: Calcium-activated potassium channel subunit alpha-1 (Homo sapiens) + Leucine-rich repeat-containing protein 26 (Homo sapiens) (UniProt Q12791+Q2I0M4); conditions: F380Y/Slo1WT/gamma1, at 30 µM
R275C = conditions: at 30 µM
R275C/beta1 = conditions: at 30 µM
R275C/beta2Delta = conditions: at 30 µM
R275C/beta4 = conditions: at 30 µM
R275C/Slo1WT/beta2 = conditions: at 30 µM

Measured: log fold change Tl+ flux

Calcium-activated potassium channel subunit alpha-1 (Homo sapiens) + Leucine-rich repeat-containing protein 26 (Homo sapiens), sequence (Q2I0M4 whole entry, looked up, one chain of several): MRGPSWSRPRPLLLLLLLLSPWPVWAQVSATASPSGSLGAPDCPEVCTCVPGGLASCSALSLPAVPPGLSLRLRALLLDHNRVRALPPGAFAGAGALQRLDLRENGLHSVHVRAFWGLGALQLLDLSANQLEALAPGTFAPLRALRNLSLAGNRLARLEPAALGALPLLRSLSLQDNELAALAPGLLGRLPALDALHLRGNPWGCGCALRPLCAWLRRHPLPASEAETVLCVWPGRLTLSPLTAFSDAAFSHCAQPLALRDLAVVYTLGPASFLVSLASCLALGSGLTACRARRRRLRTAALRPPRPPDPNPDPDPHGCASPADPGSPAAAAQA

COc1cccc(C(=O)Nc2cc(F)c(Br)cc2F)c1
inactive: F380Y -0.0206 | F380Y/beta1 -0.0212 | F380Y/beta2Delta -0.00467 | F380Y/beta4 -0.0131 | [1] -0.0252 | R275C -0.0759 | R275C/beta1 -0.106 | R275C/beta2Delta -0.0756 | R275C/beta4 -0.0731 | R275C/Slo1WT/beta2 -0.0319

Cc1nc(C)c(C(=O)O)c(-c2ccsc2)c1C(=O)O
inactive: F380Y 0.00149 | F380Y/beta1 0.0257 | F380Y/beta2Delta -0.0103 | F380Y/beta4 0.0238 | [1] 0.0233 | R275C 0.0307 | R275C/beta1 0.0388 | R275C/beta2Delta -0.00263 | R275C/beta4 0.00868 | R275C/Slo1WT/beta2 0.0152

C1=CC=CC(C2C=CC=CC=C2)C=C1
inactive: F380Y 0.0519 | F380Y/beta1 0.0343 | F380Y/beta2Delta -0.0453 | F380Y/beta4 0.0315 | [1] -0.0568 | R275C -0.00176 | R275C/beta1 -0.00852 | R275C/beta2Delta -0.000831 | R275C/beta4 0.0377 | R275C/Slo1WT/beta2 -0.0164

FC(F)(F)c1cc(-c2noc(-c3ccc4c(c3)CCO4)n2)cc(C(F)(F)F)c1
inactive: [1] 0.0774 | R275C 0.0291 | R275C/Slo1WT/beta2 -0.0138
active: F380Y 0.118 | F380Y/beta1 0.292 | F380Y/beta2Delta 0.24 | F380Y/beta4 0.269 | R275C/beta1 0.191 | R275C/beta2Delta 0.182 | R275C/beta4 0.0808

Oc1ccccc1C=NCCN=Cc1ccccc1O
inactive: F380Y -0.0379 | F380Y/beta1 -0.0045 | F380Y/beta2Delta 0.0233 | [1] 0.00734 | R275C 0.0166 | R275C/beta1 -0.00586 | R275C/beta2Delta 0.0216 | R275C/beta4 0.00607 | R275C/Slo1WT/beta2 0.0616
active: F380Y/beta4 0.122

COc1cc(CCC(C)NC(=O)c2ccc(C)cc2)ccc1OC(=O)c1ccc(C)cc1 (stereo not given)
inactive: F380Y -0.0917 | F380Y/beta1 -0.0646 | F380Y/beta2Delta -0.0421 | R275C -0.0349 | R275C/beta1 -0.0935 | R275C/beta2Delta -0.0312 | R275C/beta4 -0.0233 | R275C/Slo1WT/beta2 0.00819
active: F380Y/beta4 -0.23 | [1] -0.115

Cc1ccc(C(=O)c2c(-c3ccccc3)cc(-c3ccccc3)c3c2C(=O)CCC3)cc1
inactive: F380Y 0.0109 | F380Y/beta1 -0.036 | F380Y/beta2Delta 0.0354 | F380Y/beta4 -0.0286 | [1] -0.0641 | R275C 0.0312 | R275C/beta1 -0.0154 | R275C/beta2Delta 0.00863 | R275C/beta4 -0.00364 | R275C/Slo1WT/beta2 -0.0497

Cc1onc(-c2c(Cl)cccc2Cl)c1C(=O)NOC(=O)c1cccs1
inactive: F380Y 0.00334 | F380Y/beta1 0.0153 | F380Y/beta2Delta 0.0189 | F380Y/beta4 0.0829 | [1] -0.0657 | R275C -0.0156 | R275C/beta1 0.0266 | R275C/beta2Delta 0.0291 | R275C/beta4 0.0618 | R275C/Slo1WT/beta2 -0.0647

COc1ccc(C(C)=NO)cc1CN1CCCC1
inactive: F380Y 0.00748 | F380Y/beta1 0.0291 | F380Y/beta2Delta 0.0236 | F380Y/beta4 0.062 | [1] 0.0507 | R275C 0.0203 | R275C/beta1 0.0511 | R275C/beta2Delta -0.0181 | R275C/beta4 -0.0237 | R275C/Slo1WT/beta2 0.0863

COC(=O)c1cc(S(=O)(=O)N(Cc2ccc(OC)cc2)Cc2cccn2C)oc1C
inactive: F380Y/beta2Delta -0.0509
active: F380Y -0.118 | F380Y/beta1 -0.0838 | F380Y/beta4 -0.483 | [1] -0.414 | R275C -0.56 | R275C/beta1 -0.496 | R275C/beta2Delta -0.122 | R275C/beta4 -0.289 | R275C/Slo1WT/beta2 -0.135

O=S(=O)(CCN1CCN(Cc2ccccc2)CC1)c1ccc(F)cc1
inactive: F380Y -0.000988 | F380Y/beta1 0.0135 | F380Y/beta2Delta 0.0237 | F380Y/beta4 0.0241 | [1] 0.000113 | R275C 0.0486 | R275C/beta1 0.0249 | R275C/beta2Delta 0.00728 | R275C/beta4 0.0441 | R275C/Slo1WT/beta2 -0.0289

Cc1nc(-c2n[nH]c(=S)n2C)cs1
inactive: F380Y -0.0125 | F380Y/beta1 -0.0212 | F380Y/beta2Delta 0.0116 | F380Y/beta4 -0.0241 | [1] 0.0365 | R275C 0.0188 | R275C/beta1 0.00398 | R275C/beta2Delta 0.0232 | R275C/beta4 -0.0295 | R275C/Slo1WT/beta2 -0.00583

O=C(c1ccc(-c2cccs2)s1)c1ccc(F)cc1F
inactive: F380Y -0.00876 | F380Y/beta1 0.022 | F380Y/beta2Delta 0.0129 | F380Y/beta4 0.0546 | [1] 0.0119 | R275C -0.00813 | R275C/beta1 0.00849 | R275C/beta2Delta 0.0495 | R275C/beta4 -0.00599 | R275C/Slo1WT/beta2 0.0293
